Laboratory results as given in PubChem BioAssay (Tox21).
Several values for one entry are separate records, joined by “and”; a condition that tells them apart may be missing. Identical values can stand only once. Results filed as inconclusive are left out. Where a call stands in place of a potency, no number is given. A structure can be active in one record and inactive in another. Activity calls are given as the source filed them. Unless noted, calls come from the whole dose curve; as a rule, active = well fitted curve in the direction sought with a large enough effect in the repeat runs; inconclusive = weak or mixed curves; inactive = no such curve, though single readings can be large; an effect the other way counts as inactive or inconclusive.

How the values were obtained:
[1] = qHTS assay to identify small molecule agonists of the RXR signaling pathway - cell viability counter screen (AID 1159529); note: series mostly up to about 77 µM; nearly all actives have a fitted effect of over 50% in size
Method in brief: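 Tox21 10K compounds were tested for cytotoxicity against GeneBLAzer RXR-alpha HEK 293T cells grown in 2% charcoal-stripped FBS. Exposure lasted 16 hr at 37 C, 5% CO2; viability read by CellTiter-Glo luminescence.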

[2] = qHTS assay to identify small molecule antagonists of the retinoid acid receptor (RAR) signaling pathway - cell viability counter screen (AID 1159551); note: nearly all actives have a fitted effect of over 35% in size; note: potency is the fitted concentration of half-maximal effect
Method in brief: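 ATP-based viability, C3RL4 cells, 6 h at 37 C with 1 uM final retinol co-added after compound; luminescence read 30 min post CellTiter-Glo, RT.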

[3] = qHTS assay to identify small molecule antagonists of the estrogen related receptor (ERR) signaling pathway - cell viability counter screen (AID 1224818);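 note: series mostly up to about 46 µM; viability measured after 17.5 h of compound exposure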
Method in brief: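 Quantitative high-throughput viability counter screen in ERR cells. Compounds (DMSO) incubated 17.5 h at 37 C; read-out was CellTiter-Fluor fluorescence.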

[4] = molecular target: Luciferin 4-monooxygenase (Photinus pyralis) (UniProt P08659); assay: qHTS assay to identify small molecule inhibitors of firefly luciferase (AID 1224835); note: nearly all actives have a fitted effect of over 25% in size; note: potency is the fitted concentration of half-maximal effect
Chain of Luciferin 4-monooxygenase (Photinus pyralis) (P08659 whole entry, looked up): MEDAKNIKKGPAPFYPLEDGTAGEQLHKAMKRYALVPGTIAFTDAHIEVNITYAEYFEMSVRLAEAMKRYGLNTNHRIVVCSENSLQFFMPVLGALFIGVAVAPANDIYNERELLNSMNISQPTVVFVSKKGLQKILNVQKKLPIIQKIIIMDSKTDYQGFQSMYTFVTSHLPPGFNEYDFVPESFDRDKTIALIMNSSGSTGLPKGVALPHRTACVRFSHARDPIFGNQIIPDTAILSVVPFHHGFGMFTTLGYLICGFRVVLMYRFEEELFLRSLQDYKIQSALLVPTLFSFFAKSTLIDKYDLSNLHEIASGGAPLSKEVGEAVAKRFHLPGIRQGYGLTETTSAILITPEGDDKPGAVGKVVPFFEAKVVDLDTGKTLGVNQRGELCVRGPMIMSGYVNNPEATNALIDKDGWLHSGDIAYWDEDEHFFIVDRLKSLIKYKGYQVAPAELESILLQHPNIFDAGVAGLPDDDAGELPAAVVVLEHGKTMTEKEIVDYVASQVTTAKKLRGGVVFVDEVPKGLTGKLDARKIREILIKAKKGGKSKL
Method in brief: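 Biochemical qHTS: compounds run as interplate titrations against purified firefly enzyme, with D-luciferin and ATP each at its KM concentration. Light output recorded by CCD imaging.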

[5] = qHTS assay to identify small molecule agonists of the constitutive androstane receptor (CAR) signaling pathway - cell viability counter screen (AID 1224836); note: nearly all actives have a fitted effect of over 45% in size; note: potency is the fitted concentration of half-maximal effect
Method in brief: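 Fluorescence from CellTiter-Fluor indicates live cells after 23 h exposure. The human hepatoma line expresses hCAR and a CYP2B6-2.2kb reporter. Incubation medium contains 0.75 uM PK11195 (final).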

[6] = qHTS assay to identify small molecule antagonists of the constitutive androstane receptor (CAR) signaling pathway - cell viability counter screen (AID 1224837); note: nearly all actives have a fitted effect of over 45% in size; note: potency is the fitted concentration of half-maximal effect
Method in brief: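 Cells are seeded, rested 4 hr at 37 C/5% CO2, dosed with compound (15-point series) and 50 nM CITCO, incubated a further 23 hr, and then CellTiter-Fluor reagent is added before fluorescence is read. The line is HepG2 with stable hCAR and CYP2B6-2.2kb.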

[7] = qHTS assay to identify small molecule antagonists of the estrogen related receptor signaling pathway with the pleiotropic PPARgamma coactivator (PGC) from Tox21 10K library - cell viability counter screen (AID 1224840; active = well fitted cell-killing curve with a large enough effect in the repeat runs, not every such curve was filed as active; note: nearly all actives have a fitted effect of over 40% in size; note: potency is the fitted concentration of half-maximal effect)
Method in brief: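 Cell viability is measured by CellTiter-Fluor fluorescence in PGC/ERR cells that receive compounds after a 6-hour attachment period and are then incubated 17.5 hours at 37 C.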

[8] = molecular target: Thyrotropin receptor (Homo sapiens) (UniProt P16473); assay: qHTS assay to identify small molecule agonists of the thyroid stimulating hormone receptor (TSHR) signaling pathway (AID 1224843; calls by dose curve; note: nearly all actives have a fitted effect of over 45% in size)
Chain of Thyrotropin receptor (Homo sapiens) (P16473 whole entry, looked up): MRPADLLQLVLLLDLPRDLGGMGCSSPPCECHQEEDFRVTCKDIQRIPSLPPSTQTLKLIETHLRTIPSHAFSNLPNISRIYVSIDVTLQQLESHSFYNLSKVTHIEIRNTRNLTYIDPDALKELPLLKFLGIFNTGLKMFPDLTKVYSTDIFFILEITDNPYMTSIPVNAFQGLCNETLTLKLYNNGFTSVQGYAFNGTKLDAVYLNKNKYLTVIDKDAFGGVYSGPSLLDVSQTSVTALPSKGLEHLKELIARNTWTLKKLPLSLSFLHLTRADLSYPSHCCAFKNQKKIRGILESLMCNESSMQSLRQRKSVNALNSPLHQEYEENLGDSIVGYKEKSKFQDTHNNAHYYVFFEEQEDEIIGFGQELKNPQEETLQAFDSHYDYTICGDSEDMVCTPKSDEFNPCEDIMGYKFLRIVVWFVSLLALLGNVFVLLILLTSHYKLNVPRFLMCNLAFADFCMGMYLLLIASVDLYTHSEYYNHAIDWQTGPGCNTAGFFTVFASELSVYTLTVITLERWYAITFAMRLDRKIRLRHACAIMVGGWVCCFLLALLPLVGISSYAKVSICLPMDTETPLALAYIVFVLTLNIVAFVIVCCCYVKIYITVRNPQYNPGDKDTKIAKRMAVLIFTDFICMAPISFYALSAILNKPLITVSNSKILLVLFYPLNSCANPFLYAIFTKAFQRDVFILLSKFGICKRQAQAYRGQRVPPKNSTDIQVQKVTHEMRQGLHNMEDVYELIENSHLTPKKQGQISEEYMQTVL
Method in brief: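 Agonist-mode screen: TSHR HEK293 cells received test chemicals for half an hour at room temperature, then HTRF cAMP detection reagents for one hour prior to fluorescence measurement. Each chemical ran as a 15-concentration series, triplicated.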

[9] = qHTS assay to identify small molecule antagonists of the retinoic acid receptor (RAR) signaling pathway (AID 1159552; note: nearly all actives have a fitted effect of over 50% in size; note: potency is the fitted concentration of half-maximal effect)
Method in brief: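 Overnight-plated C3RL4 reporter cells get compound, then retinol to 1 uM final; plates sit 6 hr at 37 C, 5% CO2. A luciferase reagent is added and light output recorded after 30 min at room temperature.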

[10] = qHTS assay to identify small molecule agonists of the retinoic acid receptor (RAR) signaling pathway (AID 1159553); note: potency is the fitted concentration of half-maximal effect
Method in brief: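 Quantitative high-throughput format: the Tox21 10K library was tested on C3RL4 RARE-luciferase cells for 6 hr at 37 C and 5% CO2, with luminescence measured after a 30 min room-temperature reagent step.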

[11] = qHTS assay to identify small molecule antagonists of the estrogen related receptor (ERR) signaling pathway from Tox21 library - cell viability counter screen (AID 1224834); note: nearly all actives have a fitted effect of over 30% in size; note: potency is the fitted concentration of half-maximal effect
Method in brief: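 Compounds in DMSO were pinned onto ERR cells that had been incubated for 6 h, and the plates were held at 37 C for 17.5 h. CellTiter-Fluor reagent was then added and fluorescence was measured after 30 min.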

[12] = molecular target: Nuclear receptor subfamily 1 group I member 3 (Homo sapiens) (UniProt Q14994); assay: qHTS assay to identify small molecule antagonists of the constitutive androstane receptor (CAR) signaling pathway (AID 1224838);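 note: HepG2 cells stably expressing hCAR with CYP2B6 luciferase reporter stimulated by CITCO; nearly all actives have a fitted effect of over 40% in size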; note: potency is the fitted concentration of half-maximal effect
Chain of Nuclear receptor subfamily 1 group I member 3 (Homo sapiens) (Q14994 whole entry, looked up): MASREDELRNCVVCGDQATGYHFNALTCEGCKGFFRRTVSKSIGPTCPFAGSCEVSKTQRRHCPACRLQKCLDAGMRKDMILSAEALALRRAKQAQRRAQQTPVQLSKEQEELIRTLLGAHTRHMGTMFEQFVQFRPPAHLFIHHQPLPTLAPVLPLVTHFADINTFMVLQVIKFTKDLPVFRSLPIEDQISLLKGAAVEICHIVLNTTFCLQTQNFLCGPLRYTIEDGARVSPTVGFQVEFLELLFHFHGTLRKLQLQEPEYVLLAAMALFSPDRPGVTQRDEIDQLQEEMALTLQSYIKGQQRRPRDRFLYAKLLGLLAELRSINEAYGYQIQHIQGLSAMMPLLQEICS
Method in brief: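 Luminescence from a CYP2B6-2.2kb promoter reporter in hCAR-expressing HepG2 cells reflects CAR signaling. Cells received compounds at 15 concentrations and 50 nM CITCO (final), then incubated 24 h at 37 C/5% CO2.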

[13] = molecular target: Nuclear receptor subfamily 1 group I member 3 (Homo sapiens) (UniProt Q14994); assay: qHTS assay to identify small molecule agonists of the constitutive androstane receptor (CAR) signaling pathway (AID 1224839); note: nearly all actives have a fitted effect of over 15% in size; note: potency is the fitted concentration of half-maximal effect
Method in brief: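 Stable hCAR/CYP2B6-2.2kb HepG2 line in DMEM with 10% FBS; compounds (15 concentrations) and 0.75 uM PK11195 final, 24 h at 37 C/5% CO2, then ONE-Glo luminescence after 30 min.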

[14] = qHTS assay to identify small molecule antagonists of the estrogen related receptor signaling pathway with the pleiotropic PPARgamma coactivator (PGC) from Tox21 10K library (AID 1224841; call rule not given here; note: actives are mostly falling curves and most rising ones were filed inactive; nearly all actives have a fitted effect of over 50% in size; note: potency is the fitted concentration of half-maximal effect)
Method in brief: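 Cells stably carrying the PGC/ERR reporter, seeded at 2,000 per well, received pin-transferred compounds 6 h post-plating. Exposure lasted 18 h at 37 C. Signal: One-Glo luminescence.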

[15] = qHTS assay to identify small molecule agonists of the estrogen related receptor signaling pathway with the pleiotropic PPARgamma coactivator (PGC) from Tox21 10K library (AID 1224842); note: nearly all actives have a fitted effect of over 15% in size
Method in brief: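 PGC/ERR reporter cell line, 2,000 cells per well, incubated 6 h at 37 C before 23 nL compound in DMSO was added. After 18 h at 37 C, One-Glo luminescence read following 30 min at room temperature.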

[16] = molecular target: Retinoic acid receptor RXR-alpha (Homo sapiens) (UniProt P19793); assay: qHTS assay to identify small molecule agonists of the RXR signaling pathway (AID 1159527; calls by dose curve; note: nearly all actives have a fitted effect of over 35% in size)
Chain of Retinoic acid receptor RXR-alpha (Homo sapiens) (P19793 whole entry, looked up): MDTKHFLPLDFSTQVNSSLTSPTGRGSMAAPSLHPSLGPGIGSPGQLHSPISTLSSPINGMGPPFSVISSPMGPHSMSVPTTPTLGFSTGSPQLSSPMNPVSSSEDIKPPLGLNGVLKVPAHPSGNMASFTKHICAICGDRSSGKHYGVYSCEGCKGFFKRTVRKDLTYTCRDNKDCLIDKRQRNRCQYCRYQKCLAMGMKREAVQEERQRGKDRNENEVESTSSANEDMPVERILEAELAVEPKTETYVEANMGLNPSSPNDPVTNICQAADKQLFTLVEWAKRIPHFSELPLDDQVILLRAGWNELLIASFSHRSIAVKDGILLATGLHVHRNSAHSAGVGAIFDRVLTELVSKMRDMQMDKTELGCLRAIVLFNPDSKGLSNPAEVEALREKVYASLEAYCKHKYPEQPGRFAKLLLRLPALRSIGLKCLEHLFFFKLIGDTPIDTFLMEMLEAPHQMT
Method in brief: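 Reporter activation is measured as beta-lactamase activity via FRET substrate cleavage (emission 460/530 nm) in HEK 293T cells expressing an RXR-alpha-driven bla construct, following 16 hr compound exposure at 37 C.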

[17] = qHTS assay to identify small molecule antagonists of the estrogen related receptor (ERR) signaling pathway (AID 1224819; note: potency is the fitted concentration of half-maximal effect; nearly all actives have a fitted effect of over 50% in size)
Method in brief: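 ERR reporter cell line (NTP) plated at 2,000 cells/well, settled 6 h at 37C/5% CO2, then exposed to LOPAC compounds for 18 h at 37C. One-Glo luciferase luminescence read after 30 min at room temperature.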

[18] = qHTS assay to identify small molecule agonists of the estrogen related receptor (ERR) signaling pathway (AID 1224820)
Method in brief: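 An ERR cell line provided by NTP was seeded at 2,000 cells per well and allowed to settle for 6 h before compounds in DMSO were added. After 18 h at 37 C, luciferase activity was measured by One-Glo luminescence.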

[19] = tested on: estrogen-related receptor alpha (ERRalpha) with PGC-1alpha coactivator, human; assay: qHTS assay to identify small molecule antagonists of the estrogen related receptor signaling pathway with the pleiotropic PPARgamma coactivator (PGC) (AID 1224821; calls by dose curve)
Method in brief: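 A PGC/ERR cell line supplied by NTP is seeded, allowed 6 h at 37 C, and treated with test compounds in DMSO for 18 h. Signal is then measured as luciferase luminescence using One-Glo.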

[20] = qHTS assay to identify small molecule agonists of the estrogen related receptor signaling pathway with the pleiotropic PPARgamma coactivator (PGC) (AID 1224823)
Method in brief: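 Compounds dissolved in DMSO are added by pin tool to PGC/ERR cells that have settled for 6 h, and incubation continues 18 h at 37 C. Reporter output is measured as One-Glo luminescence.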

| Compound | Potency [1] | Potency [2] | Potency [3] | Potency [4] | Potency [5] | Potency [6] | Potency [7] | Potency [8] | Potency [9] | Potency [10] | Potency [11] | Potency [12] | Potency [13] | Potency [14] | Potency [15] | Potency [16] | Potency [17] | outcome [18] | Potency [19] | outcome [20] |
| --- | --- | --- | --- | --- | --- | --- | --- | --- | --- | --- | --- | --- | --- | --- | --- | --- | --- | --- | --- | --- |
| CC(=O)O[C@]1(C(C)=O)CC[C@H]2[C@@H]3C=C(Cl)C4=CC(=O)[C@@H]5C[C@@H]5[C@]4(C)[C@H]3CC[C@@]21C | inactive | inactive | inactive | inactive | inactive | inactive | inactive | inactive | – | – | – | – | – | – | – | – | – | – | – | – |
| CCOC(=O)C(C#N)=C(c1ccccc1)c1ccccc1 | inactive | inactive | – | inactive | inactive | inactive | inactive | inactive | inactive | inactive | inactive | inactive | 3.86 µM (active) and 3.76 µM (active) | inactive | inactive | – | – | – | – | – |
| Cc1ccc(C(=O)c2cc(O)c(O)c([N+](=O)[O-])c2)cc1 | inactive | inactive | – | 63.3 µM (active) and 34.7 µM (active) | 43.3 µM (active) | – | 43.3 µM (active) and inactive | inactive | – | – | 43.3 µM (active) | – | – | 30.6 µM (active) | inactive | – | – | – | – | – |
| CC(C)(C)NC(=O)[C@H]1CC[C@H]2[C@@H]3CC[C@H]4NC(=O)C=C[C@]4(C)[C@H]3CC[C@]12C | inactive | inactive | – | inactive | inactive | inactive | inactive | – | inactive | inactive | inactive | inactive | inactive | – | – | – | – | – | – | – |
| COC(C)COC(C)COC(C)CO (stereo not given) | inactive | inactive | – | inactive | inactive | inactive | inactive | inactive | – | – | inactive | inactive | inactive | inactive | inactive | – | – | – | – | – |
| S=C(NC1CCCCC1)NC1CCCCC1 | inactive | inactive | – | inactive | inactive | inactive | – | inactive | inactive | 9.5 µM (active) and 9.69 µM (active) | 13.7 µM (active) | 13.4 µM (active) and 8.63 µM (active) | inactive | 23.9 µM (active) and 21.7 µM (active) | inactive | – | – | – | – | – |
| CN(C)CCN(Cc1cccs1)c1ccccn1 | – | inactive | inactive | inactive | inactive | inactive | inactive | inactive | inactive | inactive | inactive | – | – | – | – | inactive | – | – | – | – |
| O=C(Nc1ccc([N+](=O)[O-])cc1Cl)c1cc(Cl)ccc1O | – | – | – | 399 nM (active) and 301 nM (active) | 6.86 µM (active) and 4.61 µM (active) | 5.45 µM (active) and 3.26 µM (active) | 2.73 µM (active) | inactive | inactive | 43.3 nM (active) and 82 nM (active) | 3.86 µM (active) and 1.3 µM (active) | – | 1.54 µM (active) and 820 nM (active) | – | – | – | – | – | – | – |
| CN(C)C(=N)N=C(N)N | inactive | inactive | – | – | inactive | inactive | inactive | inactive | – | inactive | inactive | inactive | inactive | – | – | – | – | – | – | – |
| OC1CCCCCCCCCCC1 | inactive | inactive | – | inactive | inactive | inactive | inactive | inactive | inactive | inactive | inactive | inactive | inactive | – | – | – | – | – | – | – |
| Nc1ncn([C@@H]2O[C@H](CO)[C@@H](O)[C@H]2O)c(=O)n1 | inactive | inactive | – | inactive | 5.96 µM (active) | 4.86 µM (active) | inactive | inactive | 27.3 µM (active) and 29.8 µM (active) | – | 2.17 µM (active) and 3.76 µM (active) | – | inactive | 2.73 µM (active) and 7.5 µM (active) | inactive | – | 0.619 µM (active) | inactive | 3.1 µM (active) | inactive |
| c1ccc2sc(SSN3CCOCC3)nc2c1 | inactive | 61 µM (active) | – | 22.4 µM (active) and 15.9 µM (active) | inactive | – | inactive | inactive | – | inactive | inactive | – | – | inactive | inactive | – | – | – | – | – |
